According to PubChem BioAssay (NCI):
This is part of a sample that, as a whole, favours compounds with a hit. Of some 83,000 tested, about 20% had one in any assay.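 Percent growth is the endpoint: 0 to 100 indicates growth inhibition (40 means 60% inhibition), 0 means no net growth, and negative values indicate cell death.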 The source made the active and inactive calls. How the source made its calls: active means growth percent below 10; inactive means the rest.

test system: NCI-H23 lung; assay: NCI-60 one-dose screen, 48 h (100 = growth as untreated, 0 = no growth, -100 = all killed); conditions: 10 µM unless noted

| Compound | growth |
| --- | --- |
| CCOc1cc(/C=N\NC(=O)N/N=C/c2ccc(O)c(OCC)c2)ccc1O | 33% (inactive) |
| Cc1ccc(C2=C/C(=C/c3ccc(Br)cc3)C(=O)N2CCc2ccc(S(N)(=O)=O)cc2)cc1 | 100% (inactive) |
| Clc1ccc(N2CCN(CCCN3CCN(c4cccc(Cl)c4)CC3)CC2)cc1 | 50.8% (inactive) |
| CC(C)OC(=O)Nc1cc(F)ccc1F | 92.9% (inactive) |
| C[C@H]1[C@H](C)CC[C@]2(C(=O)N3CCN(C)CC3)CC[C@]3(C)C(=CC[C@@H]4[C@@]5(C)C/C(=C/c6ccco6)C(=O)C(C)(C)[C@@H]5CC[C@]43C)[C@H]12 | 32.5% [100 µM] (inactive) |
| CC(C)C1=NOC(=O)C1=Cc1cn(-c2ccccc2)nc1-c1ccc(Br)cc1 | 85.8% (inactive) |
| C=C(CN=[N+]=[N-])[C@@H]1CC[C@]2(C)[C@H](CC[C@@H]3[C@H]4[C@H]5OC(=O)[C@@]4(CCC5(C)C)CC[C@]32C)[C@@]1(C)CCC#N | 82.2% [100 µM] (inactive) |
| Nn1c(Nc2ccc(S(=O)(=O)Nc3ncccn3)cc2)nnc(/C=C/c2c(O)ccc3ccccc23)c1=O | 88.9% (inactive) |
| Nc1cc(NN=C(c2ccc(O)cc2)c2ccc(O)cc2)c([N+](=O)[O-])cc1[N+](=O)[O-] | -58.3% (active) |
| CSc1nc2c(c(=O)n1C)C1(C(=O)N(Cc3ccccc3)c3ccccc31)c1c(nc(SC)n(C)c1=O)N2 | 92.9% (inactive) |
| NNC(=O)c1ccc(C(=O)NN)cc1 | 101% (inactive) |
| COc1cc(Cl)cc(-c2nn(C(=O)NS(=O)(=O)c3ccccc3)cc2-c2ccncc2)c1 | 90.4% (inactive) |
| CCN(CC)CC(C)Nc1ccc(C)c2sc3ccccc3c(=O)c12 (stereo not drawn) | 65.9% (inactive) |
| COc1ccc2c3ccnc(C(F)(F)F)c3n(CCCCN)c2c1 | 54.6% (inactive) |
| COc1ccc(C2CC(c3cc(OC)c(OC)c(OC)c3)=NN2C(C)=O)cc1OCC(=O)Nc1nc2ccc(C(F)(F)F)cc2s1 (stereo not drawn) | 67.3% (inactive) |
| COC(=O)C(=Cc1ccccc1[N+](=O)[O-])C(=O)OC | 38.8% (inactive) |
| C=CCCCCOc1ccccc1-c1cnc(OCCCCC=C)n1C | 76% (inactive) |
| O=C(O)c1cccc(CN2CCN(c3cc4c(cc3F)c(=O)c(C(=O)O)cn4C3CC3)CC2)c1O | 101% (inactive) |
| Cc1cc(C)c(O)c(CNCCCCCCNCc2cc(C)cc(C)c2O)c1 | 56% (inactive) |

| Compound | growth |
| --- | --- |
| Cc1cnc(N)nc1OCC(C)(C)CNC(=O)c1cccc(-c2ccc(S(=O)(=O)Nc3ccc4c(c3)N(C(=O)C3CC3)CCC4)cc2)c1 | 48.6% (inactive) |
| CCOc1cc(NC(=O)c2ccccc2)c(OCC)cc1N | 102% (inactive) |
| CCN(CC)c1ccc(/C=C/c2ccc3cc(C)ccc3[n+]2CC)cc1 | -1.98% (active) |
| O=C1COCCN1c1ccc(NCc2cn(Cc3ccccc3)c3ccccc23)cc1 | 93.7% (inactive) |
| c1nc(N2CCOCC2)c2[nH]ccc2n1 | 116% (inactive) |
| O=C(Nc1cccc2cccnc12)c1cc(C(=O)c2ccc(Cl)cc2)n2ccc(-c3ccncc3)cc12 | 102% (inactive) |
| COc1cc2c(c(OC)c1)C1c3cc(OC)ccc3NC(=O)N1CC2 (stereo not drawn) | 92.9% (inactive) |
| CC[C@]1(O)CC2CN(CCc3c([nH]c4ccccc34)[C@@](C(=O)OC)(c3cc4c(cc3OC)N(C=O)[C@H]3[C@@](O)(C(=O)OC)[C@H](OC(C)=O)[C@]5(CC)C=CCN6CC[C@]43[C@@H]65)C2)C1 (stereo partly drawn) | 21.5% (inactive) |
| CC(C)C1=NOC(=O)C1=Cc1cn(-c2ccco2)nc1-c1ccccc1 | 96.6% (inactive) |
| COC(=O)[C@H](CC(C)C)NC(=O)NC(=O)NC(=O)CI | 73.5% (inactive) |
| O=C1NC(=O)C(Cc2ccc(OCc3ccc(-c4cc(F)c(F)c(F)c4)cc3)cc2)S1 (stereo not drawn) | 80.9% (inactive) |
| NC(=O)CC1C=CCC1 (stereo not drawn) | 94.5% (inactive) |
| CC(C)C1=NOC(=O)C1=Cc1cn(-c2ccccc2)nc1-c1ccccc1 | 98% (inactive) |
| COc1ccc2c(c1)c(-c1noc(C(=O)c3cn(C)c4ncc(Br)cc34)n1)cn2C | 30.1% (inactive) |
| C#C[C@]1(O)CC[C@H]2[C@@H]3CC=C4c5nc(Nc6ccccn6)sc5CC[C@]4(C)[C@H]3CC[C@@]21C | 34.7% (inactive) |
| O=C1CN(Cc2ccc(C(=O)NO)cc2)C(=O)[C@@H](Cc2ccccc2)N1 | 100% (inactive) |
| COC(=O)[C@]1(C)CC[C@]2(C)CC[C@]3(C)C(=CC(=O)[C@@H]4[C@@]5(C)CCC(=O)NC(C)(C)[C@@H]5CC[C@]43C)[C@@H]2C1 | -77.5% [100 µM] (active) |
| O=C(CSc1nc2ccc([N+](=O)[O-])cc2[nH]1)Nc1cccc(Cl)c1 | -2.48% (active) |
| CCn1cc(-c2ccnc(NCCNS(=O)(=O)c3cccc4ccccc34)c2)c(-c2cccc(O)c2)n1 | 100% (inactive) |
